Our source for the growth values is PubChem BioAssay (NCI).

Each structure is given as a SMILES string. This is part of a sample that, as a whole, favours compounds with a hit. Of some 83,000 tested, about 20% had one in any assay.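 Interpretation: 100, growth as untreated; towards 0, rising growth inhibition; 0, no net growth; 0 to -100, cell death. Compounds scoring below 10 were considered active.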 A number with no mark means an inactive call. Calls of active or inactive are those of the source.

The first assay relates to MDA-MB-435 melanoma. The assay is described as follows: NCI-60 one-dose screen, 48 h (100 = growth as untreated, 0 = no growth, -100 = all killed). The settings on record: 10 µM unless noted.
Turning to `O=c1oc2ccccc2cc1-c1csc(N=Nc2c(O)[nH]c3ccc(Cl)cc23)n1`, the growth was 98.9%.
The same measure, in the same setting: then `COc1cc2nc(SCc3cc(OC)c(OC)c(OC)c3)n(-c3ccccc3OC)c(=O)c2cc1OC`, with 0.0693% (active).
As to `COc1ccc(-c2nc3sccn3c2/C=C/C(=O)c2cc(OC)c(OC)c(OC)c2)cc1OC`, the growth was -30.5% (active).
On to `COC(=O)c1c2c(c(C)[n+]([O-])c1C)C(=O)C=C(NCc1ccc(F)c(Cl)c1)C2=O`, for which the growth was -96.9% (active).
As for `O=C(N/N=C/c1ccc(F)cc1)c1[nH]c2ccc(I)cc2c1-c1ccccc1`, the growth is -24% (active).
With `Cc1nc2cc(Nc3nc(Nc4ccc(F)cc4)nc(N4CCCC4)n3)ccc2n1Cc1ccccc1`, the growth was -74.2% (active).
On the same count and under the same terms, the same measure for `COc1cc2oc(-c3ccc(O)cc3)cc(=O)c2c(O)c1I`: 101%.
For the molecule `COC(=O)c1c2c(c(C)[n+]([O-])c1C)C(=O)C=C(NCc1ccc(Cl)cc1)C2=O`, the growth is -96.1% (active).
In the case of `Cc1nc2cc(Nc3nc(Nc4ccc(F)cc4)nc(N4CCN(C)CC4)n3)ccc2n1Cc1ccccc1`, the growth was 0.19% (active).
Turning to `COc1ccc(OC)c2ncccc12`, the growth is 105%.
For `COc1ccc(S(=O)(=O)ON=C2C=C(C)C(=O)C(C)=C2)cc1`, the growth is 18.1%.
Take `O=C(COc1cccc(/C=C2\COc3ccccc3C2=O)c1)c1ccccc1`: the growth was 43.1%.
Regarding `Oc1cccc(Nc2nc(-c3ccccn3)cs2)c1`, the growth is 105%.
Turning to `O=C1c2c(c3c4cc(Br)ccc4[nH]c3c3ccc4ccccc4c23)C(=O)N1O`, the growth was 94.6%.
As to `C=CC[P+](c1ccccc1)(c1ccccc1)c1ccccc1`, the growth was 32.3%.
Take `COC(=O)c1c2c(c(C)[n+]([O-])c1C)C(=O)C=C(NCc1cccc(Cl)c1)C2=O`: the growth was -92.1% (active).
On to `COc1ccc(-c2[nH]ncc2Nc2cc(OC)c(OC)c(OC)c2)cc1`, for which the growth is -11.7% (active).
Consider `COc1ccc(-c2nc(Nc3ccc(F)cc3)nc(Nc3ccc4c(c3)nc(C)n4Cc3ccccc3)n2)cc1`, for which the growth is 34.1%.
Consider `O=C(N/N=C(\CS(=O)(=O)c1ccccc1)c1cc2ccccc2oc1=O)c1ccccc1`, for which the growth was 103%.
As for `COc1ccc(C(=O)C2=CC(=O)C(=O)C2)cc1OC`, the growth is 106%.
As for `COc1ccc(C(=O)COc2cccc(/C=C3\CSc4ccc(C)cc4C3=O)c2)cc1`, the growth is 69.5%.
For `Cc1ccc(S(=O)(=O)N2C/C(=C\c3cc(F)cc(F)c3)C(=O)/C(=C/c3cc(F)cc(F)c3)C2)cc1`, the growth is -76.6% (active).
Take `Nc1nc(N)c(N=Nc2c(Br)cc(S(N)(=O)=O)cc2Br)c(N)n1`: the growth is 48.3%.
On to `Cc1ccc(-c2c3c(N)c4c(nc3nc3c2c(C)nn3-c2ccccc2)CCCC4)cc1`, for which the growth was 96.4%.
Regarding `COc1cc(-c2nc3ccccc3o2)cc(CN2CCN(c3ccccc3)CC2)c1O`, the growth was -78% (active).
Same read-out and setting: then `Cc1cccc2c(=O)c3c(sc12)c(NCCNCCO)nc1ccccc13`, with 7.39% (active).
As to `Nc1nc2c(s1)CCc1c-2c(Br)n(Cc2ccccc2)c1Br`, the growth is 95.6%.
Turning to `COC(=O)c1c2c(c(C)[n+]([O-])c1C)C(=O)C=C(NCc1cccc(OC)c1)C2=O`, the growth is -94.7% (active).
Turning to `COc1ccc(-c2csc3c2-n2cccc2C3=O)cc1O`, the growth was -57.1% (active).
Consider `COc1ccc(-c2c(-c3cc4c(c(OC)c3OC)OCO4)noc2N)cc1`, for which the growth is -32.1% (active).
Take `O=C(N/N=C(\CS(=O)(=O)c1ccccc1)c1cc2cc(Br)ccc2oc1=O)c1ccccc1`: the growth was 100%.
As for `Cn1c(=O)c2c(-c3ccccc3F)n(-c3ccc4c(c3)OCO4)cc2n(C)c1=O`, the growth was 88.6%.
As for `CN(C)C(=S)SCN1C(=O)c2ccc([N+](=O)[O-])cc2S1(=O)=O`, the growth is 101%.
With `Cc1nn(-c2ccccc2)c2nc3nc4c(c(N)c3c(-c3ccc(Cl)cc3)c12)CCCC4`, the growth is 97%.
Take `COc1cc(CNCCN2C(=O)c3ccc4c5c(ccc(c35)C2=O)C(=O)N(CCNCc2cc(OC)c(OC)c(OC)c2)C4=O)cc(OC)c1OC`: the growth is -63.4% (active).
For `O=C(O)c1ccccc1Oc1cc(-c2ccco2)nc(OCCBr)n1`, the growth is 101%.
On to `COc1cc(-c2ccc3cc(OC)c(OC)c(OC)c3c2)cc(OC)c1OC`, for which the growth was -16.7% (active).
On to `COc1cccc(-c2ccc3c(c2)C2CCN(Cc4ccccc4)C3C2)c1` (centres undefined), for which the growth is 9.08% (active).
Take `COc1ccc(OC2=CC(=O)c3ccc(C)nc3C2=O)cc1`: the growth was 83%.
Consider `CC(=O)OC[C@]1(C)C=C2C(=O)[C@](C)(O)C3(CC3)C(C)=C2[C@H]1OC(C)=O`, for which the growth was 95.4%.

In the next assay the test system is SW-620 colon. Described as above. The settings on record: 10 µM unless noted.
As for `O=c1oc2ccccc2cc1-c1csc(N=Nc2c(O)[nH]c3ccc(Cl)cc23)n1`, the growth is 103%.
Take `COc1cc2nc(SCc3cc(OC)c(OC)c(OC)c3)n(-c3ccccc3OC)c(=O)c2cc1OC`: the growth is 76.4%.
Turning to `COc1ccc(-c2nc3sccn3c2/C=C/C(=O)c2cc(OC)c(OC)c(OC)c2)cc1OC`, the growth was 10.2%.
Regarding `COC(=O)c1c2c(c(C)[n+]([O-])c1C)C(=O)C=C(NCc1ccc(F)c(Cl)c1)C2=O`, the growth was -29.6% (active).
For `O=C(N/N=C/c1ccc(F)cc1)c1[nH]c2ccc(I)cc2c1-c1ccccc1`, the growth is 33.3%.
Same read-out and setting: the same measure for `Cc1nc2cc(Nc3nc(Nc4ccc(F)cc4)nc(N4CCCC4)n3)ccc2n1Cc1ccccc1`: -53.8% (active).
Same read-out and setting: then `COc1cc2oc(-c3ccc(O)cc3)cc(=O)c2c(O)c1I`, with 109%.
For the molecule `COC(=O)c1c2c(c(C)[n+]([O-])c1C)C(=O)C=C(NCc1ccc(Cl)cc1)C2=O`, the growth is -17.3% (active).
Consider `Cc1nc2cc(Nc3nc(Nc4ccc(F)cc4)nc(N4CCN(C)CC4)n3)ccc2n1Cc1ccccc1`, for which the growth was 15.6%.
For the molecule `COc1ccc(OC)c2ncccc12`, the growth was 99%.
As for `COc1ccc(S(=O)(=O)ON=C2C=C(C)C(=O)C(C)=C2)cc1`, the growth was 60.7%.
`O=C(COc1cccc(/C=C2\COc3ccccc3C2=O)c1)c1ccccc1`: the growth was -81.7% (active).
Turning to `O=C1c2c(c3c4cc(Br)ccc4[nH]c3c3ccc4ccccc4c23)C(=O)N1O`, the growth is 68.8%.
On the same count and under the same terms, the same measure for `C=CC[P+](c1ccccc1)(c1ccccc1)c1ccccc1`: 79.7%.
Still for that read-out and setting: the same measure for `COC(=O)c1c2c(c(C)[n+]([O-])c1C)C(=O)C=C(NCc1cccc(Cl)c1)C2=O`: -31.4% (active).
As to `COc1ccc(-c2[nH]ncc2Nc2cc(OC)c(OC)c(OC)c2)cc1`, the growth is 32.4%.
Take `COc1ccc(-c2nc(Nc3ccc(F)cc3)nc(Nc3ccc4c(c3)nc(C)n4Cc3ccccc3)n2)cc1`: the growth is 45.7%.
As to `O=C(N/N=C(\CS(=O)(=O)c1ccccc1)c1cc2ccccc2oc1=O)c1ccccc1`, the growth was 105%.
On the same count and under the same terms, then `COc1ccc(C(=O)C2=CC(=O)C(=O)C2)cc1OC`, with 107%; and `COc1ccc(C(=O)COc2cccc(/C=C3\CSc4ccc(C)cc4C3=O)c2)cc1`, with -21.5% (active); and `Cc1ccc(S(=O)(=O)N2C/C(=C\c3cc(F)cc(F)c3)C(=O)/C(=C/c3cc(F)cc(F)c3)C2)cc1`, with -47% (active).
As for `Nc1nc(N)c(N=Nc2c(Br)cc(S(N)(=O)=O)cc2Br)c(N)n1`, the growth was 98%.
Regarding `Cc1ccc(-c2c3c(N)c4c(nc3nc3c2c(C)nn3-c2ccccc2)CCCC4)cc1`, the growth is 97.1%.
As for `COc1cc(-c2nc3ccccc3o2)cc(CN2CCN(c3ccccc3)CC2)c1O`, the growth was 94.3%.
With `Cc1cccc2c(=O)c3c(sc12)c(NCCNCCO)nc1ccccc13`, the growth is -67% (active).
Still for that read-out and setting: the same measure for `Nc1nc2c(s1)CCc1c-2c(Br)n(Cc2ccccc2)c1Br`: 35.3%; for `COC(=O)c1c2c(c(C)[n+]([O-])c1C)C(=O)C=C(NCc1cccc(OC)c1)C2=O`: -41.2% (active).
On to `COc1ccc(-c2csc3c2-n2cccc2C3=O)cc1O`, for which the growth is 20.2%.
Still for that read-out and setting: then `COc1ccc(-c2c(-c3cc4c(c(OC)c3OC)OCO4)noc2N)cc1`, with 17.9%.
On to `O=C(N/N=C(\CS(=O)(=O)c1ccccc1)c1cc2cc(Br)ccc2oc1=O)c1ccccc1`, for which the growth was 102%.
For the molecule `Cn1c(=O)c2c(-c3ccccc3F)n(-c3ccc4c(c3)OCO4)cc2n(C)c1=O`, the growth was 102%.
Still for that read-out and setting: the same measure for `CN(C)C(=S)SCN1C(=O)c2ccc([N+](=O)[O-])cc2S1(=O)=O`: 90.1%; for `Cc1nn(-c2ccccc2)c2nc3nc4c(c(N)c3c(-c3ccc(Cl)cc3)c12)CCCC4`: 79.5%; for `COc1cc(CNCCN2C(=O)c3ccc4c5c(ccc(c35)C2=O)C(=O)N(CCNCc2cc(OC)c(OC)c(OC)c2)C4=O)cc(OC)c1OC`: -87.3% (active).
Same read-out and setting: then `O=C(O)c1ccccc1Oc1cc(-c2ccco2)nc(OCCBr)n1`, with 105%; and `COc1cc(-c2ccc3cc(OC)c(OC)c(OC)c3c2)cc(OC)c1OC`, with 47.3%.
For the molecule `COc1cccc(-c2ccc3c(c2)C2CCN(Cc4ccccc4)C3C2)c1` (centres undefined), the growth was 53.6%.
Take `COc1ccc(OC2=CC(=O)c3ccc(C)nc3C2=O)cc1`: the growth is 94.9%.
With `CC(=O)OC[C@]1(C)C=C2C(=O)[C@](C)(O)C3(CC3)C(C)=C2[C@H]1OC(C)=O`, the growth is 88.2%.
